# Many of the other results were omitted from the sample, so hits are more common in it than they were.
# ROC1-CUL1 inh – blocks human RBX1-Cullin-1 di-ubiquitin formation; P62877+Q13616; in vitro K48 di-Ub FRET, acceptor:donor ratio, 45 min; inhibition, % at 10 µM; actives 0.6% (n = 140,000); in the data active means inhibition above about 25%
# Target sequence (P62877 whole entry, looked up): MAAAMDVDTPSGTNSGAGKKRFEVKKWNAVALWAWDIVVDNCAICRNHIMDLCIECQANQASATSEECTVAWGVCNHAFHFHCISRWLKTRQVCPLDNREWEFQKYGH
# Target sequence (Q13616 whole entry, looked up): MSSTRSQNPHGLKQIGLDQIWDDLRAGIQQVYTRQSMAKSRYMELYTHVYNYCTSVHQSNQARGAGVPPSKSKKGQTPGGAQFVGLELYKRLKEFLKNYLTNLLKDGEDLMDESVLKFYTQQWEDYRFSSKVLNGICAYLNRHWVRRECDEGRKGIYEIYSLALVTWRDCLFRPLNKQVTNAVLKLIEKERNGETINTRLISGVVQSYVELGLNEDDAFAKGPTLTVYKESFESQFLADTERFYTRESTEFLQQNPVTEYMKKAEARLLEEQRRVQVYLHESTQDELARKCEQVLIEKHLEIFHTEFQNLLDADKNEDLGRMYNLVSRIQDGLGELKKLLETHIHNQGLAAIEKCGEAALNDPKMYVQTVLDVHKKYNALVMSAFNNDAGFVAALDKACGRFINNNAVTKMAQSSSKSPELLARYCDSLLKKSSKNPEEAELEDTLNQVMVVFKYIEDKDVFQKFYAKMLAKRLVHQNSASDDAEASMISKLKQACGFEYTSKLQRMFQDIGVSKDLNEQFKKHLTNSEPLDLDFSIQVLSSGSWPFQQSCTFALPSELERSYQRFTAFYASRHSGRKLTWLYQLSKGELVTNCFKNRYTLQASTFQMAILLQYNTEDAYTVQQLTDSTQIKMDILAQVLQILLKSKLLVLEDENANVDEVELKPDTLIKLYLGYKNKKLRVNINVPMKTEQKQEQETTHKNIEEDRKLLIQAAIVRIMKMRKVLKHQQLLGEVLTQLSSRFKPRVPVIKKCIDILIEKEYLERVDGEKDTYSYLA
# The depositor's hits bear a star.
SMILES,ROC1-CUL1 inh
O=C(CN1C(=O)C2(SCC(=O)N2c2cccc(F)c2)c2ccccc21)NCc1ccccc1Cl (configuration not stated),3
COc1ccc2[nH]c3c(c2c1)CCNC3c1ccccc1Cl (configuration not stated),-1
Cc1ccc(NC(=O)c2c(NC(=O)C(C)(C)C)sc3c2CCCC3)c(C)c1,-5
COc1cc(C(c2c(C)[nH][nH]c2=O)c2c(C)[nH][nH]c2=O)ccc1OC(=O)c1cccc(C)c1,9
Cc1onc(-c2ccccc2)c1C(=O)NCc1cccnc1,-9
Cc1cc(N=C2NC(=O)/C(=C\c3ccc(Br)o3)S2)ccc1Cl,4
O=C(COC(=O)c1ccc2c(c1)C(=O)N(c1ccc(O)cc1)C2=O)c1ccccc1,-5
COc1cc(/C=C2\SC(=S)N(/N=C/c3cc(OC)c(O)cc3Cl)C2=O)c(Cl)cc1O,46*
CCN1N=C(C)Cn2c1nc1c2c(=O)n(CC)c(=O)n1C,0
CCOC(=O)C(NC(=O)c1ccccc1)(Nc1sc2c(c1C(=O)OC)CCC2)C(F)(F)F (configuration not stated),6
O=C(Nc1ccnn1C1CCN(C2CCC2)CC1)c1ccc2c(c1)OCO2,2
Cc1sc2nc(-c3ccc(-c4ccc(Cl)c(C(=O)O)c4)o3)[nH]c(=O)c2c1C,47*
CCOC(=O)COc1ccc(C)cc1C(=O)c1ccn2nc(-c3ccc(F)cc3)cc2n1,-7
Clc1nsc(SCSc2nc(Cl)ns2)n1,11
O=C(c1ccc(Cl)cc1)c1c2c(=O)n(CCO)c(=O)c2cc2c(=O)n(CCO)c(=O)c12,3
COc1ccc(-c2nnn3c2nc(NCc2ccc(C)cc2)c2ccccc23)cc1,0
CCOC(=O)c1ccc(N2NC(=O)/C(=C/c3ccc(OC(=O)c4cccs4)c(OC)c3)C2=O)cc1,24
O=C1NN(c2cccc(Cl)c2)C(=O)/C1=C\c1ccc(-c2ccc(Br)cc2C(=O)O)o1,80*
C#CCOc1ccc(/C=C2/C(=O)N(c3ccc(C)cc3)N=C2C)cc1OCC,-5
CN(C)CCN1C(=O)NC(CCc2ccccc2)(C2CCN(C(=O)Cc3ccsc3)CC2)C1=O (configuration not stated),4
O=C1C(=O)N(c2ccccn2)C(c2ccccc2Cl)C1C(=O)c1ccccc1 (configuration not stated),29*
CCSc1cnn(-c2ccccc2)c(=O)c1SCC,15
Cc1cccc(C(=O)N2CCC(N3CCCC(C(=O)NC4CC4)C3)CC2)c1 (configuration not stated),11
CCCCCCCCCCCC[n+]1ccc(/C=C/c2ccc(N(C)C)cc2)cc1,62*
C=CCOC(=O)c1cc(-c2ccc(/C=C3/C(=O)NN(c4ccc(F)c(Cl)c4)C3=O)o2)ccc1Cl,1
SMILES,ROC1-CUL1 inh
CCN=C1CC=CC=C(C(=O)/C=C/c2ccc(CC)cc2)C1=O,-8
Cc1ccccc1NC(=O)c1ccc(C2CCCN2)s1 (configuration not stated),6
OCc1cc(Cl)c(OCc2ccc(F)cc2)c(Cl)c1,-1
CCOC(=O)C1=C(C)N=c2s/c(=C\c3cc4c(cc3Br)OCO4)c(=O)n2C1c1ccc(Cl)cc1 (configuration not stated),-3
O=C1NC(=S)N(c2cccc(F)c2)C(=O)/C1=C/c1ccc(Sc2ccc(Cl)cc2)o1,0
COc1cc(CC2=NC(=O)N(Cc3ccc(C)cc3)C2=O)ccc1OCc1cccc(C(=O)O)c1,17
Nc1c(C(=O)Nc2cccc(Cl)c2Cl)sc2ncccc12,12
O=C1NN(c2ccc(I)cc2)C(=O)/C1=C\c1ccc(O)cc1O,-15
CC(C)(C)c1ccc(C(=O)Oc2cccc(/C=C3\C(=N)N4N=C(c5ccco5)SC4=NC3=O)c2)cc1,96*
Cc1ccc(S(C)(=O)=O)cc1S(=O)(=O)Nc1cccc(Cl)c1,-2
COC(=O)COc1ccccc1/C=C1/C(=O)N(c2ccc(Cl)cc2)C(=S)N1C,-9
Nc1ccnc2ncccc12,9
Cn1cc(C(c2cccs2)c2cn(C)c3ccccc23)c2ccccc21,3
CC1(C)COC2(NC1=O)c1ccccc1-c1ccccc12,10
CCn1c(=O)c2sccc2n2c(CCCC(=O)N3CCN(c4cccc(Cl)c4)CC3)nnc12,-3
CCN(CC)CCCC(C)Nc1nc(C)nc2cc(Cl)ccc12 (configuration not stated),14
O=C(O)COc1ccc(Br)cc1/C=C1\SC(=O)N(Cc2ccc(F)cc2)C1=O,1
COc1cc(/C=C2\C(=O)N(c3ccc(C)cc3)N=C2C)ccc1OCC(=O)Nc1ccc(C(=O)O)cc1,-2
O=C1NN(c2ccc(I)cc2)C(=O)/C1=C\c1ccccc1,3
Cc1ccc(C)n1-c1ccccc1C1C=CN(C(=O)OC(C)(C)C)C=C1,15
O=c1ccc2ncc3sccc3c2[nH]1,4
O=C(C[n+]1ccc(-c2ccccc2)cc1)c1ccccc1,-1
COc1cc(C2C3=C(CC(C)(C)CC3=O)N(Nc3ccccc3)C(=N)C2C#N)ccc1OCc1ccccc1 (configuration not stated),-5
COc1c(Cl)cc(-c2nc3cc(N)ccc3o2)cc1Cl,-13
S=c1cc(-c2ccccc2)sc2ccccc12,9
SMILES,ROC1-CUL1 inh
S=C(NCCc1ccccn1)c1ccccc1,6
Cc1cccc(N2NC(=O)/C(=C/c3ccc(-c4ccc(S(N)(=O)=O)cc4)o3)C2=O)c1,32*
CCN1CC=C2C(C#N)C(=N)C(C#N)(C#N)C(c3ccc(SC)cc3)C2C1 (configuration not stated),68*
N#Cc1ccc(/C=C2/SC(=Nc3ccccc3)N(Cc3ccc(C(=O)O)cc3)C2=O)cc1,-2
Cc1[nH]c2ccccc2c1/C=c1\sc2nc3cc(Br)cnc3n2c1=O,6
O=C1CSC2(C(=O)Nc3ccccc32)N1c1ccc(Br)cc1 (configuration not stated),0
O=C1NN(c2ccc(F)c(Cl)c2)C(=O)/C1=C\c1ccc(F)cc1,77*
COc1cc(CCc2nc(-c3c(C)ncc4c3CCNC4)no2)ccc1C,-1
CCOC(=O)C1CCN(S(=O)(=O)c2ccc(OCC)cc2)CC1,6
CCOC(=O)c1cccc(NS(=O)(=O)c2cc3[nH]c(=O)c(=O)[nH]c3cc2C)c1,-1
O=[N+]([O-])c1ccc(N/N=C/c2cccn2-c2ccccc2)nc1,1
N#Cc1c(N)[n+]([O-])c2cc(NCCO)c(F)cc2[n+]1[O-],28*
CCCc1nn2c(=O)cc(COC(=O)c3ccc(NC(=O)c4cccs4)cc3)nc2s1,-8
Cc1ccc(-c2c(C)n3c4c(=O)n(C)c(=O)n(C)c4nc3n2-c2cccc(O)c2)cc1,-4
CC(C)c1ccc2c(c1)[C@@H]1C=CC[C@@H]1[C@H](c1ccc(S(=O)(=O)N3CCOCC3)cc1)N2,31*
CCN(CC)c1ccc(/C=C2\SC(=S)N(N)C2=O)cc1,55*
CCCCCCCCCCCCCCCCCCOc1ccc(/C=C/C(=O)O)cc1I,5
Cc1ccc(N2C(=O)CSC23C(=O)Nc2ccc(C)cc23)cc1 (configuration not stated),94*
COc1cc(/C=C2/C(=O)NN(c3ccc(C)c(C)c3)C2=O)ccc1OCC(=O)N1CCOCC1,0

# Assay outcomes: PubChem, Pan Lab, Icahn School of Medicine at Mount Sinai
